Pf growth 96h: P. falciparum growth inhibition at 96 hours; 320,000 tested, 6.9% active; Potency, µM (titrated, usually from 28.7 µM), usual class: inhibitors; P. falciparum luciferase reporter growth, 96 h
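Erythrocytes infected with luciferase-expressing P. falciparum were dispensed at 2% hematocrit and 0.05% parasitemia (final), then incubated with compounds 96 hours at 37 C in 5% CO2. Luminescence after detection reagent addition reported growth.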
HCMV inh: inhibitors of human cytomegalovirus; HFF cells, HCMV-luciferase reporter, 72 h; stronger effect = lower value; activity change, negative = inhibition, % at 57.5 µM; 410,000 tested, 4.5% active; AID 1259415; in the data active means activity change below about -60%; inconclusive means no clear call, values can overlap the other calls; inactive means above about -39%
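Two-dose cell screen: HFF monolayers treated with compounds and infected with luciferase-expressing HCMV at 1 PFU/cell, 72 h at 37C, then lysed for luciferase measurement.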
CHX counter: counter-screen for Shiga toxin inhibitors: cycloheximide protein synthesis inhibition. cell reporter, cycloheximide protein synthesis inhibition counterscreen. max response, %. 300,000 tested, 12% active; in the data active means max response mostly above about 13%, no sharp cut-off; inactive means mostly below about 14%; further: read at 38.3 µM for the half of the compounds with a filed dose
Shiga inhibitor: Shiga toxin inhibition. Vero cells, Shiga toxin protein synthesis inhibition reporter. AID 2315. inhibition, % at 38.7 µM. 290,000 tested, 9.2% active; in the data active means inhibition mostly above about 28%, no sharp cut-off; inactive means mostly below about 43%
HCV inhibitor: HCV inhibition | 340,000 tested, 3.4% active | Potency, µM (top dose mostly 41.8 µM), hits mostly inhibitors | Huh7.5.1 HCVcc-Cre infection, luciferase reporter, 44 h
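Cells seeded at 1,000/well and cultured 4 h, then compounds added followed by HCVcc-Cre virus (~0.5 moi). After 44 h further culture, luciferase substrate was added, plates held 15 min at room temperature, and luminescence read for 15 sec.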
Pf growth 48h: inhibits P. falciparum growth in the first generation, 48 h; P. falciparum luciferase growth in erythrocytes, 48 h; Potency, µM (series often up to 28.7 µM), actives largely listed as inhibitors; 310,000 tested, 5.9% active; AID 504832
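Luciferase-expressing P. falciparum in infected erythrocytes (2% hematocrit, 0.1% parasitemia final) in RPMI 1640/0.5% Albumax were exposed to compound for 48 hours at 37 C, 5% CO2; growth read as luminescence.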
Numbers stand for hits; 0 = inactive; ? = inconclusive; - = not tested or not shown. An excerpt weighted towards active compounds, which were near 21% of everything screened. Unless noted, the call rests on the fitted dose curve; in most records, active means well fitted inhibition curve with a large enough effect; inconclusive means small, poorly fitted or top-dose-only effect, or another doubt; inactive means no such curve, though single readings can be large or run the other way.

SMILES	Pf growth 96h	HCMV inh	CHX counter	Shiga inhibitor	HCV inhibitor	Pf growth 48h
O=C(CCC(=O)N1CCN(c2ccc(Cl)c(Cl)c2)CC1)c1ccccc1	?	?	0	0	?	0
OC1CCCN(CC(O)COC(c2ccccc2)c2ccccc2)C1 (configuration not stated)	?	0	0	0	0	?
Cc1cc(NC(=O)c2cccs2)cc(-c2nc3cc(Cl)ccc3o2)c1O	-	0	-	-	-	-
CC(/C=N/NC(=O)CNc1n[nH]c(=O)[nH]c1=O)c1ccccc1 (configuration not stated)	0	0	0	0	0	0
CCCC(=O)Nc1cc(OC)c(C(=O)OC)cc1Cl	0	0	0	0	0	0
O=[N+]([O-])c1ccc(/C=N/NC(=S)Nc2ccccc2)o1	0	0	23	48	0	0
Cc1ccc2nc(NC(=O)CN3CCOCC3)sc2c1	0	0	33	64	?	0
c1ccc2c3nnc4n(c-3nc2c1)CCCS4	-	0	30.0	0	0	0
CCN(CC)CCCNC(=O)c1ccc2c(c1)NC(=O)C(CS(=O)(=O)Cc1ccc(F)cc1Cl)N2 (configuration not stated)	-	0	-	-	-	-
COc1cccc(CNC(=O)CSc2c3c(nc4ccc(Cl)cc24)CCCC3)c1OC	-	0	-	-	-	-
O=C(O)c1cc(NC(=O)c2ccccc2F)cc(NC(=O)c2ccccc2F)c1	0	0	0	0	0	0
O=C1C2C3CCCC3=C3CCCC3C2C(=O)N1c1cccc(Cl)c1 (configuration not stated)	0	0	0	0	0	-
Cc1cc(C(=O)COc2cccnc2[N+](=O)[O-])c(C)n1-c1ccccc1F	0	-97.3	39.6	86.7	0	0
N/C(=N\OC(=O)c1ccc2c(c1)OCO2)c1ccc(Cl)cc1	?	0	61.7	90.5	?	?
CCCNC(=O)Cn1c(=O)/c(=C\c2ccc(-c3cccc([N+](=O)[O-])c3)o2)s/c1=C\C(=O)C(C)(C)C	1.31µM	?	0	0	0	1.65µM
COc1ccccc1NC(=O)Cc1nnc(SCC(=O)NC2=NCCS2)n1C	0	0	0	0	0	0
C[C@@H]1CN([C@H](C)CO)C(=O)c2cc(Br)cnc2O[C@H]1CN(C)C(=O)Nc1ccccc1F	-	0	-	-	-	-
C=C[C@@H]1c2cc(C)ccc2N(S(=O)(=O)c2ccc(C)cc2)[C@H](c2ccc(OC(C)=O)cc2)C1(C#N)C#N	?	-97	-	-	8.9µM	?
CCCCC(=O)Nc1ccc2c(c1)nc(CCN1CCN(c3ccccn3)CC1)n2C	0	-81	0	0	0	0
C/C(=N\NC(=O)CSCc1ccccc1Cl)c1cc(O)ccc1O	0	0	23	40	?	?
O=C1c2ccccc2C(=O)N1CCc1csc(-c2ccccc2)n1	0	?	18.2	35.8	0	0
CCCc1cc(N2CCN(c3ccc(OC)cc3)CC2)n2cnnc2n1	-	-78.4	-	-	-	-
COc1ccc(SCC(c2ccccc2)N2CCN(CC(C)C)CCC2=O)cc1 (configuration not stated)	-	-	0	0	-	-
Cc1ccc(NC(=S)N=Nc2c(O)[nH]c3ccccc23)cc1	1.9µM	?	22	53	0	5.2µM
O=C1CC2CCCC(C1)S2=O (configuration not stated)	-	0	-	-	-	-
O=C(CSc1c2c(nc3cc(Cl)ccc13)CCCC2)NCCCN1CCOCC1	0	0	0	0	?	0
Cc1ccccc1CS(=O)(=O)c1nnc([C@H](CC(C)C)NC(=O)OC(C)(C)C)o1	0	0	0	0	0	0
COc1cc(OC)nc(Nc2nc(C(N)Cc3ccc(C(F)(F)F)cc3)cs2)n1 (configuration not stated)	-	-85.2	-	-	-	-
CCOc1ccc(N(Cc2cc3cc(C)ccc3[nH]c2=O)C(=O)c2cccc(Cl)c2)cc1	-	0	-	-	-	-
